Lassa entry: qHTS for Inhibitors of binding or entry into cells for Lassa Virus | Lassa virus pseudotyped entry inhibition, cell-based qHTS | Potency, µM (series often up to 49.2 µM), for inactives: top-dose activity change, negative = inhibition, hits mostly inhibitors | actives 4.1% (n = 18,000) | AID 720533, 2013
Marburg entry: qHTS for Inhibitors of binding or entry into cells for Marburg Virus | AID 720532, 2013 | Potency, µM (doses to about 49.2 µM), for the others: at the highest dose activity change, negative = inhibition, most hits filed as inhibitors | actives 6.5% (n = 18,000) | Marburg virus pseudotype entry/binding inhibition, cell-based
* marks the source's active call; other numbers are inactive results; ? = inconclusive; . = no result given; ! = a repeat was not active; [ ] = another dose, or the depositor's remark. Hits are enriched below; roughly 8% of the tested compounds scored in any of these assays. Calls follow the shape of the full dose curve; tested in HEK293 cells. % is scaled to controls: 0 for no effect and ±100 for the full control effect; potency is read from the fitted curve at half-maximal effect.

SMILES | Lassa entry | Marburg entry
Cc1cc2c(c(=O)o1)[C@H]1O[C@](CCCCN3C(=O)c4ccccc4C3=O)(Cc3cc(C#N)ccc31)O2 | 9%[8.59 µM] | 39%[8.59 µM]
NC(=O)c1cc(-c2ccc(F)cc2)cc(-c2ccncc2)c1N | -26% | ?
C=C(CCN1C=C(C(=O)OCC)C(c2ccccc2)NC1=O)c1ccccc1 (stereo not given) | 19%[8.59 µM] | ?
CCN1C(=O)[C@H]2[C@H]3C(=CC[C@@H]2C1=O)C1(OCCCO1)[C@@H]1O[C@H]1[C@H]3O | 8%[8.59 µM] | 68%[8.59 µM]
COc1ccc(F)c(CN2CCC3(CCC(CNC(=O)c4cc(C)nn4C)O3)CC2)c1 (stereo not given) | -4% | -11%
Cc1cc(C)cc(CO[C@H]2C=C[C@@H](c3ccccc3)O[C@H]2CO)c1 | -11%[8.59 µM] | -24%[8.59 µM]
COC(=O)[C@]1(C)C=C[C@@H](C)[C@H](c2ccccc2Br)N1C(=O)C(F)(F)F | . | -15%[8.59 µM]
CC(C)(C)c1ccc([C@@H](O)CCCN2CCC(C(O)(c3ccccc3)c3ccccc3)CC2)cc1 | 6.3µM* | ?
Nc1ccn(C2OC(CO)C(O)C2O)c(=O)n1 (stereo not given) | 1.3µM*! | 1µM*!
CC(=O)C1CCC2C3CCC4=CC(=O)CC[C@@]4(C)C3CC[C@]12C (stereo not given in full) | 9% | 22µM*
COc1ccccc1Nc1ncc(-c2ccccc2)o1 | 2% | 10%
COc1cc([C@@H]2c3cc4c(cc3C(O[C@@H]3O[C@@H]5COC(c6cccs6)O[C@H]5[C@H](O)[C@H]3O)C3COC(=O)[C@@H]32)OCO4)cc(OC)c1O (stereo not given in full) | 4µM* | ?
OCc1ccc(-c2nn(Cc3ccccc3)c3ccccc23)o1 | ? | 14µM*
CC(=O)Oc1c2c(c(CC=C(C)C)c3c1C(=O)C1=CC4CC5C(C)(C)OC(C/C=C(\C)C(=O)O)(C4=O)[C@]15O3)OC(C)(CCC=C(C)C)C=C2 (stereo not given in full) | ? | 2.8µM*
CN1CCN(C2=Nc3ccccc3Cc3ccccc32)CC1 | -5% | ?
C[N+]1(C)CCC(OC(=O)C(O)(c2ccccc2)C2CCCC2)C1 (stereo not given) | ? | 8%
O=C1Cc2c([nH]c3ccc(Br)cc23)-c2ccccc2N1 | -4% | 5%
Nc1ncnc2c1nc(Br)n2C1OC(CO)C(O)C1O (stereo not given) | ? | -22%
CCOC(=O)NN=Cc1ccccc1-c1cc(OC)ccc1OC | -18%[8.59 µM] | -4%[8.59 µM]
C=CCOC(=O)N[C@H](c1ccccc1)[C@H](C)C=CCC(=O)OC | 7%[8.59 µM] | 9%[8.59 µM]
CCN(CC)CCNc1ccc(CO)c2sc3ccccc3c(=O)c12 | 3%[17.8 µM] | 11µM*
COc1ccc([C@]23Cc4cc(C#N)ccc4[C@H](O2)c2c(cc(C)n(-c4ccccc4)c2=O)O3)cc1 | 12%[8.59 µM] | 2%[8.59 µM]
CCCC[C@]12Cc3c(ccc4ccccc34)[C@H](O1)c1c(cc(C)oc1=O)O2 | 5%[8.59 µM] | 34%[8.59 µM]
C=C(C)[C@]12C[C@@H](C)[C@@]34O[C@](Cc5ccccc5)(O[C@@H]1[C@@H]3C=C(COC(=O)Cc1ccc(O)c(OC)c1)C[C@]1(O)C(=O)C(C)=C[C@@H]41)O2 | ? | 16µM*
Cc1nc(C)c(C(=O)NCc2nc(-c3cccc(NC(=O)c4ccccn4)c3)oc2C)s1 | ? | 3%
SMILES | Lassa entry | Marburg entry
C[C@H]1CC[C@H]2C(=O)N(Cc3ccccc3)C[C@@H](O)CN2[C@H]1c1cccc(Br)c1 | . | 10%[8.59 µM]
CCCCn1c(C)cc2c(c1=O)[C@H]1O[C@](c3ccsc3)(Cc3cc(OC)c(OC)cc31)O2 | 4%[8.59 µM] | ?
COc1cc(OC)c2c(-c3cccc(-c4ccc(OC(F)(F)F)cc4)c3)cc(=O)oc2c1 | -15% | -10%
CS(=O)(=O)CCNCc1nc(-c2ccc3ncnc(Nc4ccc(OCc5cccc(C(F)(F)F)c5)cc4)c3c2)cs1 | -18% | -16%
CC(C)OC(=O)c1cc2c(OCC(O)CNC(C)(C)C)cccc2[nH]1 (stereo not given) | -12% | 35µM*
CC(COc1ccccc1)N(CCCl)Cc1ccccc1 (stereo not given) | 28µM*! | 0%
CCN(CC)CCOCCOC(=O)C1(c2ccccc2)CCCC1 | 1% | 7.1µM*!
COc1c(C)c2c(c(O)c1C/C=C(\C)CCC(=O)OCCN1CCOCC1)C(=O)OC2 | 1.1µM* | 1.1µM*
O=C(NCc1ccccc1)c1ccc(-c2ccccc2C(F)(F)F)o1 | 11µM* | 34%
COc1cc(C(NC(=O)C(F)(F)F)c2cc3ccccc3o2)cc(OC)c1OC (stereo not given) | . | 5%[8.59 µM]
CCCCCCCCCOc1ccc2[nH]cc(CCN)c2c1 | 35µM*! | 10µM*
N#Cc1cc2c(OCC(O)CN3CCN(C(c4ccccc4)c4ccccc4)CC3)cccc2[nH]1 (stereo not given) | 16µM* | 8.9µM*
COC(=O)[C@@]12Cc3ccccc3[C@H]1C[C@H](C)[C@@H](C)N2C(=O)C(F)(F)F | -3%[8.59 µM] | 3%[8.59 µM]
NCCNS(=O)(=O)c1cccc2c(Cl)cccc12 | ? | 10µM*
Cc1cc2c(nc1C)CCCN2CC(O)CN1CCCc2nc(-c3ccc(Br)cc3)ccc21 (stereo not given) | 10%[8.59 µM] | ?
COc1cccc([C@@H]2Oc3ccc(OC)cc3C(=O)[C@@H]2OC(=O)N[C@H]2CCCc3ccccc32)c1 | 23%[8.59 µM] | 16%[8.59 µM]
COc1ccc(COC(=O)NN=C2C[C@@H](O)[C@@H](O)[C@@H]3[C@H]4C(=O)N(Cc5ccc6c(c5)OCO6)C(=O)[C@@H]4CC[C@H]23)cc1 | . | 4%[8.59 µM]
COC(=O)Nc1nc2ccc(S(=O)(=O)c3ccc(NC(=O)Nc4cc(C(F)(F)F)ccc4F)cc3)cc2[nH]1 | -20% | -29%
C[C@H]1CN(c2ccc(Br)cc2)C(=O)[C@H]1CC(=O)Nc1ccc(Br)cc1 | 14% | ?

Bioassay records (PubChem)
